{
  "source": "PubChem BioAssay AID602332",
  "about": "(National Center for Advancing Translational Sciences (NCATS), 2012)",
  "note": "“And” between values parts separate entries of the source, which are not always exact repeats. Identical values can stand only once. Out of some 420,000 compounds screened, about 75 (0.02%) were called active. Many of the other results were omitted from the sample, so actives are more common in it than they were. The source holds several records for some structures; these can differ, active in one and inactive in another. A number with no mark means an inactive call. Calls follow the shape of the dose curve; as a rule, active = well fitted activation curve with a large enough effect; inconclusive = small, poorly fitted or top-dose-only effect; inactive = no such curve, though single readings can be large or run the other way. Potency is read from the fitted curve at half-maximal effect.",
  "data": [
    {"experiment": "qHTS for Inducers of the Endoplasmic Reticulum Stress Response (ERSR) in Human Glioma: qHTS; also: nearly all actives have a fitted effect of over 35% in size; as to activation: % of control where 0% means no effect", "settings": "U87-MG GRP78 promoter luciferase reporter, 16 h; activation: stronger effect = higher value", "procedure,_shortened": "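ERSR induction read as luciferase luminescence (Bright-Glo, 10 min at room temperature) in stably transfected human U87-MG glioma cells exposed to compounds for 16 h, using GRP78 as sensor.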", "values": [
      {"smiles": "COc1ccc(/C=C/NC(=O)Cc2ccc(OC)c(OC)c2)cc1", "activation": "0.885% and -3.87%"},
      {"smiles": "O=C(C[n+]1ccncc1)c1ccc2c(c1)CCCC2", "activation": "-0.663%"},
      {"smiles": "CC(C)N1C[C@@H](NCc2ccccc2O)C[C@H]1C(=O)N1CCN(c2cccc(C(F)(F)F)c2)CC1", "activation": "-4.06%"},
      {"smiles": "CC1=C(/C=C/C(C)=C/C=C/C(C)=C/C=C/C=C(C)/C=C/C=C(C)/C=C/C(=O)[C@]2(C)C[C@@H](O)CC2(C)C)C(C)(C)C[C@H](O)C1", "activation": "-0.817%"},
      {"smiles": "O=c1cc(-c2ccc(O)cc2)oc2c([C@@H]3O[C@H](CO)[C@@H](O)[C@H](O)[C@H]3O)c(O)cc(O)c12", "activation": "-0.663%"},
      {"smiles": "N#C/C(=C\\c1ccc(O)c(O)c1)C(=O)NCc1ccccc1", "Potency": "25.1 µM (active)", "activation": "7.31% and 13.4% and 3.72%"},
      {"smiles": "CCOc1ccc2nc(N3CCCN(CCCn4cccn4)CC3)nc(C)c2c1", "activation": "0.4%"},
      {"smiles": "C[C@H]1CC[C@H](C(=O)O)N[C@@H]1c1ccc(C#Cc2ccccc2)cc1", "activation": "-4.8%"},
      {"smiles": "COc1ccc(CN2CCOc3c(cc(-c4ncc(C(F)(F)F)cc4Cl)cc3OCC3CCCO3)C2)c(O)c1", "note": "(stereo unspecified)", "activation": "-0.626%"},
      {"smiles": "CC(=O)c1ccc(F)c(-c2cc(C)cc3c2OC(CNC(=O)Cc2c[nH]c4ccccc24)C3)c1", "note": "(stereo unspecified)", "activation": "0.07%"},
      {"smiles": "CCC1(C2CCN(C(=O)c3cccc(F)c3F)CC2)NC(=O)N(CCc2scnc2C)C1=O", "note": "(stereo unspecified)", "activation": "-1.9%"},
      {"smiles": "O=C1c2c(O)cccc2[C@@H]([C@@H]2O[C@H](CO)[C@@H](O)[C@H](O)[C@H]2O)c2cc(CO)cc(O)c21", "activation": "-3.93%"},
      {"smiles": "C=C(C)C1CC=C(CO)CC1", "note": "(stereo unspecified)", "activation": "-1.71%"},
      {"smiles": "Cc1cnc(C)c(-c2cc(F)c3c(c2)CC(CNC(=O)c2cccc(Cn4cccn4)c2)O3)n1", "note": "(stereo unspecified)", "activation": "-2.2%"},
      {"smiles": "COC(=O)c1ccccc1-c1cc(C)cc2c1OC(CNC(=O)C1CCOC1)C2", "note": "(stereo unspecified)", "activation": "-1.81%"},
      {"smiles": "COC(=O)c1c(OCc2ccc(F)cc2)cc(=O)n2c1CCN(Cc1ccc3cccnc3c1)CC2", "activation": "-4.1%"},
      {"smiles": "O=c1cc(-c2ccc(O)c(O)c2)oc2cccc(O)c12", "activation": "-2.34%"},
      {"smiles": "CN(Cc1cccc2ncccc12)C(=O)c1cnn(-c2nccc(-c3ccccc3F)n2)c1C1CC1", "activation": "-10.9%"},
      {"smiles": "CCOCCOC(=O)C(C)Oc1ccc(Oc2ncc(C(F)(F)F)cc2Cl)cc1", "note": "(stereo unspecified)", "activation": "3.45%"},
      {"smiles": "C[C@H]1C[C@H]2[C@@H]3CCC4=CC(=O)C=C[C@]4(C)[C@@H]3C(=O)C[C@]2(C)[C@@]1(O)C(=O)CO", "activation": "-3.39%"},
      {"smiles": "COCC(=O)Nc1cc(C(=O)N2CCCC(c3ccccc3)CC2)c2c(c1)nc(-c1ccncc1)n2C", "note": "(stereo unspecified)", "activation": "1.99%"},
      {"smiles": "CO[C@H]1COC(=O)[C@H](Cc2ccccc2)NC(=O)C/C=C\\[C@@H](C)[C@H](OC)COC(=O)C/C=C\\[C@@H]1C", "activation": "-4.82%"},
      {"smiles": "N#C/C(=C\\c1ccc(O)c(O)c1)C(N)=O", "activation": "-0.645% and -1.72%"},
      {"smiles": "CO[C@H]1COC(=O)[C@@H](OCc2ccccc2)/C=C\\[C@H](C)[C@@H](OC)COC(=O)[C@H](OCc2ccccc2)/C=C\\[C@@H]1C", "activation": "-0.0422%"},
      {"smiles": "C[C@@H]1O[C@@H](OC[C@H]2O[C@@H](Oc3c(-c4cccc(O)c4O)oc4cc(O)cc(O)c4c3=O)[C@H](O)[C@@H](O)[C@@H]2O)[C@H](O)[C@H](O)[C@H]1O", "activation": "-4.32%"},
      {"smiles": "COc1cc(=O)n2c(c1C(=O)NC(C)c1ccco1)CCN(Cc1cc(C)cc(C)c1)CC2", "note": "(stereo unspecified)", "activation": "-3.17%"},
      {"smiles": "COC(=O)[C@@H]1CC[C@H](C)[C@@H](c2ccc(C)cc2)N1C(=O)c1ccc(/C=N\\OC[C@@H](O)COCc2ccco2)cc1", "activation": "3.64%"},
      {"smiles": "CCOC(=O)Cc1cccc(-c2cc(CCCCCCc3ccc(O[C@H]4O[C@H](COC(C)=O)[C@@H](OC(C)=O)[C@H](OC(C)=O)[C@@H]4OC(C)=O)c(-c4cccc(CC(=O)OCC)c4)c3)ccc2O[C@H]2O[C@H](COC(C)=O)[C@@H](OC(C)=O)[C@H](OC(C)=O)[C@@H]2OC(C)=O)c1", "activation": "-3.38%"},
      {"smiles": "COCC1CCCN(Cc2ccc3c(c2)CN(C(=O)c2ccnn2C)CCO3)C1", "note": "(stereo unspecified)", "activation": "-2.07%"},
      {"smiles": "C#CCC(C(=O)OC)(C(=O)OC)C(C[N+](=O)[O-])c1ccccc1", "note": "(stereo unspecified)", "activation": "-5.05%"},
      {"smiles": "COc1ccc2c(c1)NC(=O)C2CC(=O)N1CCOc2c(cc(-c3cnc4ccccc4c3)cc2OC)C1", "note": "(stereo unspecified)", "activation": "-6.72%"},
      {"smiles": "COc1cc(-c2cccnc2)cc2c1OCCN(C(=O)Cc1csc(C)n1)C2", "activation": "-6.23%"},
      {"smiles": "COc1cccc(CN2CCC3(CC2)c2ccccc2[C@@H](NC(=O)c2ccccc2OC)[C@@H]3O)c1", "activation": "-2.93%"},
      {"smiles": "CN1CCc2nc(-c3ccccc3)c(-c3ccccc3)cc2C1", "activation": "-5.76%"},
      {"smiles": "CN1CCN(/[N+]([O-])=N/Oc2ccc([N+](=O)[O-])cc2[N+](=O)[O-])CC1", "activation": "20.9%"},
      {"smiles": "COc1ccc(C(=O)N2CCC3(CCCN(C(c4ccccc4)c4ccccc4)C3)CC2)cc1", "activation": "-2.87%"},
      {"smiles": "O=C(CN1Cc2ccccc2OC(c2ccccc2)C1)N1CCCCC1c1cccnc1", "note": "(stereo unspecified)", "activation": "0.385%"},
      {"smiles": "Cn1c(=O)c(CCc2ccccc2)nc2cnc(Nc3ccccc3)nc21", "activation": "-3.93%"},
      {"smiles": "O=C(NCC1(N2CCCCC2)CCCCC1)c1ccc(NS(=O)(=O)c2ccc(F)cc2)cc1", "activation": "-3.09%"},
      {"smiles": "COc1ccccc1C(=O)N[C@@H]1c2ccccc2C2(CCN(C(=O)c3csnn3)CC2)[C@H]1OC", "activation": "0.874%"},
      {"smiles": "CNCCCOc1cc2nc(N3CCCN(C)CC3)nc(NC3CCN(C)CC3)c2cc1OC", "activation": "-4.57%"},
      {"smiles": "Cc1cc(C)cc(C#CC2C=CC(Oc3ccc(C4CCCC4)cc3)C(CO)O2)c1", "note": "(stereo unspecified)", "activation": "-1.34%"},
      {"smiles": "COc1ccc(C2CC(=O)c3c(O)cc(OC4OC(COC5OC(C)C(O)C(O)C5O)C(O)C(O)C4O)cc3O2)cc1O", "note": "(stereo unspecified)", "activation": "-4.13%"},
      {"smiles": "c1ccc2c(Nc3ccncc3)nc(-c3ccc4c(c3)OCO4)nc2c1", "activation": "-6.62%"},
      {"smiles": "O=C(c1cccc(Cn2cccn2)c1)N1CCOc2c(cc(-c3csc4ccccc34)cc2OC2CCOC2)C1", "note": "(stereo unspecified)", "activation": "-1.78%"}
    ]}
  ]
}
